Measurements reported in PubChem BioAssay AID588726 (The Scripps Research Institute Molecular Screening Center, 2011).
The campaign covered roughly 360,000 compounds. About 8,200 (2.3%) were called active. The full list was thinned out, with actives kept by preference. Values without a mark were called inactive. Cut-off read from the data, not from the text of the source: active = inhibition above about 27%; inactive = the rest.

These compounds were tested against Fructose-bisphosphate aldolase (Mycobacterium tuberculosis (strain ATCC 25618 / H37Rv)) (UniProt P9WQA3) (assay: Mtb FBA enzyme inhibitors, primary screen, biochemical, fluorescence, strain H37Rv (AID 588726;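 note: 0% = vehicle and 100% = reference inhibitor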)). Settings: purified M. tuberculosis FBA, fluorescence read-out, at 1 µM, active compounds read high.
Sequence of Fructose-bisphosphate aldolase (Mycobacterium tuberculosis (strain ATCC 25618 / H37Rv)) (P9WQA3 whole entry, looked up): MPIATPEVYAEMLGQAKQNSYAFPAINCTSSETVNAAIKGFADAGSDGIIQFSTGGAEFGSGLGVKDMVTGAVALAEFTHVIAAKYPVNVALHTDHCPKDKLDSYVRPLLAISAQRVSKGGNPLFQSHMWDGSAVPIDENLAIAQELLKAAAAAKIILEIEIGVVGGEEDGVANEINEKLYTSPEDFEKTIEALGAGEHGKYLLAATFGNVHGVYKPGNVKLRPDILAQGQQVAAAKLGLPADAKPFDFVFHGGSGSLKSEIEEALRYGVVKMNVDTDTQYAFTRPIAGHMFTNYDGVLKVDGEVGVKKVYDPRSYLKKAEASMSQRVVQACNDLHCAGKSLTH
CN(C(=O)COC(=O)c1cc(-c2ccco2)nc2ccccc12)C1CCS(=O)(=O)C1 (stereo unspecified) gave an inhibition of 4.55%.
Work on CCN1CCN(C(=O)c2ccc(CN(c3ccc(C)c(C)c3)S(C)(=O)=O)cc2)CC1 yielded an inhibition of -1.53%.
For COCCNC(=O)/C(C#N)=C/c1nc(N(C)C)n(-c2ccc(F)cc2)c1Cl, the inhibition was 0.71%.
Work on COc1ccc(CCNC(=O)COc2cc(C)cc3oc(=O)c(C)c(C)c23)cc1OC yielded an inhibition of 2.14%.
Work on C#CCNC(=O)C1=C[C@@H](c2ccccc2)[C@H](CCCO)[C@@H](OCC)O1 yielded an inhibition of 0.54%.
Cn1nc(C(F)(F)F)cc1-c1ccc(/C=C(\C#N)C(=O)c2cccc(C(F)(F)F)c2)s1 showed an inhibition of 0.1%.
Compound O=c1cc(CN2CCCCCCC2)c2c(ccc3ccccc32)o1 has an inhibition of 17%.
Work on CC[C@@]1(C(=O)OC)N[C@H](CN(C)C(C)=O)[C@@H]2C(=O)N(C)C(=O)[C@@H]21 yielded an inhibition of -0.4%.
In the case of O=c1[nH]cccc1-c1nc2ccccc2n1Cc1ccc(Cl)cc1, the inhibition is reported as 187% (active).
For O=c1oc2ccccc2cc1-c1cn(-c2ccccc2)c(=S)[nH]1, the inhibition was 40.4% (active).
Work on O=C1C2C3C=CC(C3)C2C(=O)N1c1ncc([N+](=O)[O-])s1 (stereo unspecified) yielded an inhibition of 0.42%.
With CC(C)(C)C(=O)NC1CC2CCCC(C1)N2C(=O)Nc1ccccc1F (stereo unspecified) the inhibition was -0.96%.
COc1ccc(S(=O)(=O)N(C)C[C@H]2Oc3c(NC(=O)Nc4ccc5c(c4)OCO5)cccc3C(=O)N([C@H](C)CO)C[C@@H]2C)cc1 was tested, and the inhibition was 112% (active).
In the case of CSCC(=O)N1CCCC(C(=O)c2cc(F)ccc2F)C1 (stereo unspecified), the inhibition is reported as -1.12%.
With O=C(CNS(=O)(=O)c1ccc2ccccc2c1)Nc1ccc(F)c(F)c1F the inhibition was 1.83%.
In the case of Cc1cc(OCc2cc(C(=O)O)oc2C)c2c3c(c(=O)oc2c1)CCCC3, the inhibition is reported as 107% (active).
Compound CN1CCN(Cc2ccc(OC(F)(F)F)cc2)CC1 has an inhibition of -3.02%.
Work on COc1ccc(NC(=O)CSc2nnc(C3CC3)n2C)cc1S(=O)(=O)N1CCCCC1 yielded an inhibition of -1.4%.
Work on Cc1ccc(C)c(Cn2cnc3c(oc4ccccc43)c2=O)c1 yielded an inhibition of -1.54%.
In the case of CCCc1cc(=O)oc2c(C)c(OCC(=O)N3CCC(C(=O)O)CC3)ccc12, the inhibition is reported as 44.1% (active).
Nc1ccc(C(=O)OCC(=O)NC2CCS(=O)(=O)C2)cc1[N+](=O)[O-] (stereo unspecified) was tested, and the inhibition was -2.41%.
In the case of O=C1c2ccccc2NC(c2ccccc2O)N1NS(=O)(=O)c1ccccc1 (stereo unspecified), the inhibition is reported as 7.05%.
COc1ccc(NC(=S)NCC2CCN(c3ccc(OC)cc3)C2)cc1 (stereo unspecified) was tested, and the inhibition was -3.11%.
Compound COc1ccc(C2CC(c3ccccc3)=NN2C(=O)c2ccc(Cl)c([N+](=O)[O-])c2)cc1 (stereo unspecified) has an inhibition of -0.72%.
Compound CC(=O)c1c(OCC(=O)N(C)C2CCCCC2)ccc2c(C)cc(=O)oc12 has an inhibition of 9.58%.
CCCCC[C@@H]1C=C(C(=O)OCC)[C@H](c2ccccc2)N1S(=O)(=O)c1ccc(C)cc1 showed an inhibition of -1.47%.
With Cn1cc(-c2ccccc2)cc(C#N)c1=O the inhibition was 50.3% (active).
For NC(=S)NN=Cc1ccc(OC(=O)COc2cc(Cl)c(Cl)cc2Cl)cn1, the inhibition was 4.26%.
For Cc1oc(-c2ccccc2F)nc1CS(=O)(=O)CC(=O)NCCCN(C)C1CCCCC1, the inhibition was -2.64%.
CC(=O)NCCC(=O)Nc1nc(C)c(Cc2ccc3c(c2)OCO3)s1 gave an inhibition of -0.89%.
Cc1ccc(N(CC(=O)NC2CCCCC2)C(=O)CCCC(=O)Nc2ccccn2)c(C)c1 gave an inhibition of 3.51%.
